This is an account of results in PubChem BioAssay (NCATS).

Records with an inconclusive call do not appear. Entries that show only a call come without a potency. Active and inactive are the calls of the source. Unless noted, calls follow the shape of the dose curve; as a rule, active = well fitted curve in the direction sought with a large enough effect; inconclusive = small, poorly fitted or top-dose-only effect, or another doubt; inactive = no such curve, though single readings can be large; an effect the other way counts as inactive or inconclusive.

Test [1] in a line: qHTS assay for measurement of the activity of small molecule inhibitors on Zika virus induced Caspase-3 activity in human astrocytoma cells (AID 1224859). The essentials:
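Compound added 1 h pre-infection; ZIKV 2 FFU/cell on SNB-19 cells, 6 h, 37 C/5% CO2. Caspase-Glo 3/7 luminescence; values as % inhibition of ZIKV-induced caspase activity.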
(In qHTS, concentration-response curves come from the screen itself.)

The nature of test [2]: qHTS assay to identify small molecule inhibitors of chordoma cells - UCH-2 (AID 1259356).
Test [3] can be described thus: qHTS assay to identify small molecule inhibitors of chordoma cells - UCH-1 (AID 1259355). Also: nearly all actives have a fitted effect of over 55% in size. Also: potency is read from the fitted curve at half-maximal effect. A digest of the protocol:
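A 48hr growth-inhibition format: each drug tested at 15 concentrations together with added auranofin, camptothecin, doxorubicin, rubitecan and topotecan, with cell viability quantified as CellTiter-Glo luminescence.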

The nature of test [4]: qHTS profiling of the MIPE4 collection as inhibitors of Plasmodium falciparum (3D7) proliferation (AID 743344; call rule not given here). To be noted: P. falciparum 3D7 in erythrocytes, SYBR Green DNA fluorescence, 72 h; at 28.5 µM (top of the series) unless noted. A digest of the protocol: (§1)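 Parasite DNA was quantified by SYBR Green I fluorescence (ex 485, em 535 nm) after overnight lysis in saponin/Triton buffer at room temperature. Cultures at 0.3% parasitemia and 2.5% hematocrit were first exposed to compound for 72 h at 37 C; signals were normalised to artemisinin (0.29 uM) and vehicle wells.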

Test [5] can be described thus: qHTS profiling of the MIPE4 collection as inhibitors of Plasmodium falciparum (DD2) proliferation (AID 743345; call rule not given here). To be noted: P. falciparum Dd2 in erythrocytes, SYBR Green DNA, 72 h; at 28.5 µM (top of the series) unless noted. A digest of the protocol:
as §1

Test [6] is described as follows: qHTS profiling of the MIPE4 collection as inhibitors of Plasmodium falciparum (DD2) proliferation (Rep 2) (AID 743346; call rule not given here). Conditions: P. falciparum Dd2 in erythrocytes, SYBR Green DNA, 72 h; at 28.5 µM (top of the series) unless noted. The essentials: as §1
A short description of test [7]: qHTS profiling of the MIPE4 collection as inhibitors of Plasmodium falciparum (HB3) proliferation (AID 743347; call rule not given here). To be noted: P. falciparum HB3 in erythrocytes, SYBR Green DNA, 72 h; at 28.5 µM (top of the series) unless noted. A digest of the protocol:
as §1

In the case of `CN=C(NC#N)Nc1ccc(C2=NNC(=O)CC2C)cc1` (stereo not drawn), the result in test [1] was inactive. In test [2], the Potency result is “inactive”.
With `CC1=C(C(=O)O)N2C(=O)[C@@H](NC(=O)[C@H](N)c3ccc(O)cc3)[C@H]2SC1`, the call in test [1] was inactive. Further, the Potency entry in test [3] and in test [2] was “inactive” each time.
As to `CCCCC(=O)O[C@]1(C(=O)CO)CC[C@H]2[C@@H]3CCC4=CC(=O)CC[C@]4(C)[C@H]3[C@@H](O)C[C@@]21C`, the call in test [1] was inactive. Moreover, the Potency result in test [2] was “inactive”.
On to `c1ccc(-c2ccc(C(c3ccccc3)n3ccnc3)cc2)cc1` (stereo not drawn), for which the compound was classed as inactive in test [1]. The Potency result in test [3] and in test [2] was “inactive” each time.
Consider `CN(C(=O)CN(CCO)CC(=O)N(C)C(C)(C)Cc1ccccc1)C(C)(C)Cc1ccccc1`, for which the outcome in test [1] was inactive. Also, the Potency entry in test [3] and in test [2] was “inactive” throughout.
As to `O=C1OC2(c3ccc(O)cc3Oc3cc(O)ccc32)c2ccccc21`, in test [1], the outcome was inactive. Further, the Potency result in test [2] is “inactive”.
Take `NCCC(O)(P(=O)(O)O)P(=O)(O)O`: the Potency entry in test [3] and in test [2] was “inactive” throughout.
As to `Cc1cccn2c(=O)c(-c3nnn[nH]3)cnc12`, the Potency result in test [3] and in test [2] was “inactive” in each case.
In the case of `COc1cccc2c1C(=O)c1c(O)c3c(c(O)c1C2=O)C[C@@](O)(C(C)=O)C[C@@H]3O[C@H]1C[C@H](N)[C@H](O)[C@H](C)O1`, the Potency in test [3] is 1.78 µM (active).
For the compound `CN=C(NC#N)NCCSCc1csc(N=C(N)N)n1`, the result in test [1] was inactive. The Potency result in test [3] and in test [2] was “inactive” throughout.
`CCOc1ccc(NC(=O)CC(C)O)cc1` (stereo not drawn): in test [1], the call was inactive. Besides, the Potency entry in test [2] was “inactive”.
As to `CC(=O)N/N=C/c1ccc([N+](=O)[O-])o1`, the Potency entry in test [3] was “inactive”.
On to `O=C(OCC(O)CO)c1ccccc1Nc1ccnc2cc(Cl)ccc12` (stereo not drawn), for which the Potency result in test [3] and in test [2] was “inactive” throughout.
As for `Cc1c(C(C)C)c(=O)n(-c2ccccc2)n1C`, the compound was called inactive in test [1]. Also, the Potency entry in test [2] is “inactive”.
Consider `COc1cc(NS(C)(=O)=O)ccc1Nc1c2ccccc2nc2ccccc12`, for which the outcome in test [1] was inactive. Moreover, in test [3], the Potency was 28.2 µM (active).
`CC1=C(C(=O)OC(C)C)C(c2cccc([N+](=O)[O-])c2)C(C(=O)OC2CN(C(c3ccccc3)c3ccccc3)C2)=C(N)N1` (stereo not drawn) yielded a parasite growth, % of DMSO control in test [4] of 6.8%. In addition, the parasite growth remaining, % of DMSO control (lower = more inhibition) in test [5] is 7.73%. Besides, in test [6], the parasite growth, % of control (lower = inhibition) stood at 24.4%. Also, in test [7], the growth, % of control turned out to be 9.79%. In test [1], the compound was classed as inactive. Besides, the Potency result in test [3] and in test [2] was “inactive” each time.
In the case of `CC1(C)O[C@@H]2C[C@H]3[C@@H]4CCC5=CC(=O)CC[C@]5(C)[C@@]4(F)[C@@H](O)C[C@]3(C)[C@]2(C(=O)CCl)O1`, the call in test [1] was inactive. For the same compound, in test [2], the Potency entry was “inactive”.
For the compound `C[C@@H](CN(C)C)CN1c2ccccc2Sc2ccccc21`, the compound was called inactive in test [1]. The Potency result in test [3] and in test [2] was “inactive” throughout.
Consider `CC(=O)Nc1c(I)cc(I)c(C(=O)O)c1I`, for which, in test [1], the compound was classed as inactive. For the same compound, the Potency entry in test [3] and in test [2] was “inactive” each time.
Regarding `C[C@]12CC[C@@H]3c4ccc(O)cc4CC[C@H]3[C@@H]1C[C@@H](O)[C@@H]2O`, the compound was classed as inactive in test [1]. Besides, the Potency entry in test [3] is “inactive”.
For the compound `O=C1OCCN1/N=C/c1ccc([N+](=O)[O-])o1`, the compound was classed as inactive in test [1]. The Potency result in test [2] was “inactive”.
`CC(=O)OCC(=O)[C@@]1(OC(C)=O)[C@@H](C)C[C@H]2[C@@H]3C[C@H](F)C4=CC(=O)C=C[C@]4(C)[C@@]3(F)[C@@H](O)C[C@@]21C`: the compound was classed as inactive in test [1]. Further, the Potency entry in test [2] was “inactive”.
As for `COc1ccc(OC)c(C(O)CNC(=O)CN)c1` (stereo not drawn), in test [1], the result was inactive. For the same compound, the Potency entry in test [2] was “inactive”.
Take `CCN1CCC[C@H]1CNC(=O)c1c(OC)ccc(Br)c1OC`: the compound was called inactive in test [1]. The Potency entry in test [3] and in test [2] was “inactive” throughout.
Turning to `CC(=O)OCC(=O)[C@@]12N=C(C)O[C@@H]1C[C@H]1[C@@H]3CCC4=CC(=O)C=C[C@]4(C)[C@H]3[C@@H](O)C[C@@]12C`, the result in test [1] was inactive. Further, the Potency entry in test [2] is “inactive”.
Regarding `O=C1CCC(c2ccc(-n3ccnc3)cc2)=NN1`, the call in test [1] was inactive. Besides, the Potency result in test [3] and in test [2] was “inactive” in each case.
Regarding `CCN(CC)CCNC(=O)COc1ccc(Cl)cc1`, in test [1], the result was inactive. Besides, the Potency entry in test [3] and in test [2] was “inactive” each time.
As to `CCC(C(=O)OCCN(CC)CC)c1ccccc1` (stereo not drawn), in test [1], the result was inactive. Besides, in test [3], the Potency result is “inactive”.
With `COc1cc(OC)cc(OC)c1`, the compound was called inactive in test [1]. Moreover, the Potency entry in test [2] is “inactive”.
Turning to `CC[C@H](C)C(=O)O[C@H]1CCC=C2C=C[C@H](C)[C@H](CC[C@@H]3C[C@@H](O)CC(=O)O3)[C@H]21`, the call in test [1] was inactive. Further, the Potency result in test [3] was “inactive”.
Regarding `CCN(CC)C(=O)N1CCN(C)CC1`, the call in test [1] was inactive. Moreover, the Potency result in test [3] and in test [2] was “inactive” in each case.
`CC(C)(C)CC(C)(C)c1ccc(OCCOCC[N+](C)(C)Cc2ccccc2)cc1`: the compound was called inactive in test [1]. Moreover, in test [2], the Potency entry is “inactive”.
Take `CC(C)(CO)[C@@H](O)C(=O)NCCCO`: in test [1], the call was inactive. In addition, in test [2], the Potency entry was “inactive”.
Take `CN1CCCC(CC2c3ccccc3Sc3ccccc32)C1` (stereo not drawn): the outcome in test [1] was inactive. In addition, in test [3], the Potency result is “inactive”.
As for `COc1c2occc2c(OC)c2c(=O)cc(C)oc12`, in test [1], the compound was called inactive. In addition, the Potency entry in test [2] was “inactive”.
Regarding `CN(C)/N=N/c1nc[nH]c1C(N)=O`, the outcome in test [1] was inactive. Moreover, the Potency entry in test [2] was “inactive”.
As for `CC(=O)CC(c1ccc([N+](=O)[O-])cc1)c1c(O)c2ccccc2oc1=O` (stereo not drawn), the compound was called inactive in test [1]. Moreover, the Potency result in test [3] and in test [2] was “inactive” in each case.
